LGR2 antag: inhibitors of bursicon-induced Drosophila LGR2 receptor cAMP signaling; HEK293 LGR2, CRE-luciferase, bursicon-stimulated, 4 h; inhibition, % at 9.99 µM; 0.35% of 380,000 active;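 active = drop in luminescence signal, shown as inhibition above about 50% in the replicate tests, limit read from the data, passing the limit was not always enough; inconclusive = probably only some replicates passing the limit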;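 note: agonist challenge used bursicon conditioned medium at about half maximal strength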
Peg3 prom inh-1: reduces Peg3 promoter-driven luciferase expression in HeLa; AID 588405; 1.7% of 360,000 active; HeLa PEG-Prom luciferase reporter, luminescence, overnight; inhibition, % at 20 µM;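 active = inhibition of at least 50% at 20 µM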
Mdm2-MdmX inh: inhibitors of human Mdm2/MdmX interaction; inhibition, % at 8 µM; 3% of 330,000 active; SaOS-2 split-luciferase Mdm2/MdmX complementation, luminescence;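 active = inhibition of at least 50% at 8 µM in the primary screen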
Target sequence (O15151 whole entry, looked up): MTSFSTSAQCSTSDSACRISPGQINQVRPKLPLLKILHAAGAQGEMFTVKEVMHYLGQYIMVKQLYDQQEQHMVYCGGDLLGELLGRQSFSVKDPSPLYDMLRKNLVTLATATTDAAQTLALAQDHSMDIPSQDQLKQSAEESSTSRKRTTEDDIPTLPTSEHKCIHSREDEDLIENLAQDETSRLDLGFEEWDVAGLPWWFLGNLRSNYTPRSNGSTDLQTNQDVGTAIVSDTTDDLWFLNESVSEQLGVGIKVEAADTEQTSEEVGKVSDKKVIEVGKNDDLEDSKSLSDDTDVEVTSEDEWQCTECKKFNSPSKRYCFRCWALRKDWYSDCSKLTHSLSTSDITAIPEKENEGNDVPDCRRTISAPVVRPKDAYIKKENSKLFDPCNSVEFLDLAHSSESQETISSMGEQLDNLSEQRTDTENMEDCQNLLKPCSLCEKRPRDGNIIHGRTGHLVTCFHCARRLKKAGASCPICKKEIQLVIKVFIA
Target sequence (Q00987 whole entry, looked up): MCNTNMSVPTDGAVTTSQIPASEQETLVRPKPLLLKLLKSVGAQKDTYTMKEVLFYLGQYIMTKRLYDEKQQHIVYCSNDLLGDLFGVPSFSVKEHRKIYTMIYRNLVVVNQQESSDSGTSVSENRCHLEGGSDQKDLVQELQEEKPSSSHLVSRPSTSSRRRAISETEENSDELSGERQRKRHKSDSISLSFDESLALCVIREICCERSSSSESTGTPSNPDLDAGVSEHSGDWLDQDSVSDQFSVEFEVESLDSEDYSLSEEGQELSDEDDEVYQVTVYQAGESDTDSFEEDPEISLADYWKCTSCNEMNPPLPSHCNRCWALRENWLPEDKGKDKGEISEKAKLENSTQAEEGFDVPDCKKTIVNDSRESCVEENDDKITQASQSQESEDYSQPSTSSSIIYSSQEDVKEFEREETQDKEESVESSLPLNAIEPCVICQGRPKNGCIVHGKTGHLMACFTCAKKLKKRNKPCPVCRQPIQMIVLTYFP
CF NFkB inh: cystic fibrosis NF-kB activation inhibition; KKLEB NF-kB-GFP reporter, PAF-induced, GFP fluorescence overnight; inhibition, % at 5 µM; 0.86% of 360,000 active; AID 588850;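 active = at least 50% inhibition at 5 µM, scaled per plate between neutral and stimulator controls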;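 note: PAF is a Pseudomonas aeruginosa culture filtrate used as stimulus; plate controls were PAF-stimulated DMSO wells for no effect and unstimulated DMSO wells for full effect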
HSP90 inh: blocks HSP90-mediated luciferase refolding in reticulocyte lysate; Rabbit reticulocyte lysate, luciferase refolding luminescence, 3 h; inhibition, % at 5.6 µM; 0.91% of 290,000 active; AID 1789;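 active = inhibition above the screen-wide mean plus 3 SD, computed separately per campaign, cut at about 16% in these data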;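 note: 0% = DMSO wells and 100% = 60 µM geldanamycin wells; inhibitors lower the luminescence because luciferase stays unfolded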
KKLEB tox: counter-screen for CF NF-kB inhibitors: cytotoxicity; 0.36% of 360,000 active; activity change (cytotoxicity), % at 5 µM; AID 602141; KKLEB CF airway cells viability, ATPlite luminescence, overnight; hits give low values; cells stimulated with P. aeruginosa culture filtrate;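 active = corrected activity change at or below -50% at 5 µM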
Mdm2 MdmX conf: human Mdm2/MdmX binding inhibition, confirmed | shares compounds with Mdm2-MdmX inh | luminescent assay | inhibition, % at 8 µM | 55% of 10,000 active | AID 489028; in the data active = inhibition above about 40%
FLuc counter: inhibits full-length luciferase, flagging false Mdm2/MdmX hits; SaOS-2 full-length luciferase counterscreen, luminescence; inhibition, % at 8 µM; 77% of 6,200 active; shares compounds with Mdm2-MdmX inh; AID 504607;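 active = mean inhibition at 8 µM reaching about 37%, which flags the compound as non-specific, limit read from the data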;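 note: p53-null SaOS-2 cells with luciferase driven by a doxycycline-inducible promoter; compound on cells about two nights before reading with doxycycline added after day one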
Peg3 prom inh-2: confirmation of Peg3 promoter inhibitors. shares compounds with Peg3 prom inh-1. HeLa PEG-Prom luciferase reporter, luminescence, overnight. inhibition, % at 20 µM. 84% of 1,300 active;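 active = at 20 µM dose, 40% or more inhibition averaged across four replicates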
Numbers without * were called inactive; ? = inconclusive; · = not tested or not shown; ! = not confirmed by another sample. Hits are enriched below; roughly 3.6% of the tested compounds scored in any of these assays.

SMILES | LGR2 antag | Peg3 prom inh-1 | Mdm2-MdmX inh | CF NFkB inh | HSP90 inh | KKLEB tox | Mdm2 MdmX conf | FLuc counter | Peg3 prom inh-2
C=CCC[C@H](Cc1ccc(F)cc1)C(=O)OC[C@@H](Cc1c[nH]c2ccccc12)NC(=O)[C@H](CC=C)CC(=O)NCCO | 6 | 19 | 6 | 0 | · | -8 | · | · | ·
Cc1nn(CC(=O)NCc2ccccc2)c(=O)c2ccccc12 | · | 0 | -16 | -14 | 2 | -1 | · | · | ·
C[C@H](CO)N1C[C@H](C)[C@@H](CN(C)C(=O)Cc2ccccn2)Oc2ncc(C#CC3CCCCC3)cc2C1=O | -2 | · | · | · | · | · | · | · | ·
CCCCCCCCCCn1c2c(c(=N)c3c1CCC3)CCC2 | · | 98* | 98* | 59* | 6 | -64* | 95* | 6 | ·
COc1ccc(CN(C)C[C@H]2Oc3c(NS(=O)(=O)c4ccccc4)cccc3C(=O)N([C@@H](C)CO)C[C@@H]2C)cc1 | -3 | · | · | · | · | · | · | · | ·
COc1ccc(-n2nc(C(=O)Nc3ccc(OC)c(OC)c3)c3c4ccccc4n(C)c3c2=O)cc1 | · | 62* | 76* | 64* | -2 | -60* | 38 | · | 14
O=C1Nc2cc(C(=O)NCCCN3CCOCC3)ccc2S/C1=C/c1ccccc1F | 6 | 16 | 10 | 12 | 2 | -8 | · | · | ·
CN(C)C=NC(=O)c1[nH]c2ccc(Cl)cc2c1-c1ccccc1 | -3 | 72* | 80* | 22 | 7 | 2 | 35 | · | 81*
COc1ccc(NC(=O)Nc2cccc3c2O[C@@H](CN(C)C(=O)Nc2ccc(C(F)(F)F)cc2)[C@@H](C)CN([C@@H](C)CO)C3=O)cc1 | 8 | · | · | · | · | · | · | · | ·
CC(C)NC(=O)Nc1cccc2c1O[C@H](CN(C)S(=O)(=O)c1ccccc1)[C@H](C)CN([C@@H](C)CO)C2=O | -18 | · | · | · | · | · | · | · | ·
CC(C)CC#Cc1ccc2c(c1)O[C@@H](CN(C)C(=O)C1CCC1)[C@@H](C)CN([C@@H](C)CO)S2(=O)=O | -12 | · | · | · | · | · | · | · | ·
CCOC(=O)c1c(NC(=O)CSc2nnnn2-c2ccccc2OCC)sc2c1CC(C)(C)NC2(C)C | 10 | 79* | 58* | 22 | · | -7 | 41* | 73* | 86*
O=c1cnn(Cc2ccc(F)cc2)c2ccccc12 | 13 | 3 | 4 | 6 | -4 | -5 | · | · | ·
Cc1cc(NC(=O)c2cncc(Br)c2)ccc1NC(=O)c1cc2ccccc2o1 | 7 | 85* | 74* | -3 | 3 | -6 | 51* | 29 | 35
COc1ccc(CN(C)C(=O)c2cc(-c3ccccc3)nc3ccc(C)cc23)c(OC)c1OC | -2 | 59* | 65* | 23 | 2 | -12 | 31 | · | 60*
C/C=C/c1ccc2c(c1)O[C@@H](CN(C)Cc1cccc(F)c1)[C@@H](C)CN([C@@H](C)CO)S2(=O)=O | 18 | · | · | · | · | · | · | · | ·
C[C@@H]1CCCCO[C@@H](CN(C)C(=O)Nc2ccc3c(c2)OCO3)[C@@H](C)CN([C@H](C)CO)C(=O)c2cc(NS(=O)(=O)c3cccs3)ccc2O1 | -10 | · | · | · | · | · | · | · | ·
O=C1C(Cl)=C(Nc2ccc(O)cc2)C(=O)c2ccccc21 | 37 | 107* | 100* | 108* | 6 | -82* | 100* | 51* | 96*
CCCc1nc2oc3c(NCCCN(C)C)ncnc3c2c2c1CCCC2 | · | 92* | 100* | 11 | 0 | -18 | 85* | 52* | 93*
Cc1cccc(-n2cc(-c3ccccc3)c3c(N4CCOCC4)ncnc32)c1 | 13 | 69* | 67* | 94* | -1 | -92* | 55* | 72* | 82*
Cc1c(C(=O)Nc2ccc(S(=O)(=O)N(C)C3CCN(C)CC3)cc2)oc2c(Cl)cccc12 | 8 | 99* | 88* | -10 | · | -30 | 75* | 64* | 99*
Cc1c(C)c2cccnc2c2ncccc12 | · | 57* | 85* | 13 | · | -28 | 87* | 17 | 43*
O=C(Nc1ccc2c(c1)[C@@H]1C[C@@H](CC(=O)N3CCc4ccccc4C3)O[C@H](CO)[C@@H]1O2)C1CCC1 | 9 | · | · | · | · | · | · | · | ·
CCCN(C)C[C@@H]1OCCCC[C@@H](C)Oc2ccc(NS(=O)(=O)c3ccccc3)cc2C(=O)N([C@@H](C)CO)C[C@@H]1C | -15 | · | · | · | · | · | · | · | ·
O=C1C(Cl)=C(N2CCCCCC2)C(=O)N1c1ccc(Cl)cc1 | -18 | 1 | 23 | 2 | -1 | 5 | · | · | ·
SMILES | LGR2 antag | Peg3 prom inh-1 | Mdm2-MdmX inh | CF NFkB inh | HSP90 inh | KKLEB tox | Mdm2 MdmX conf | FLuc counter | Peg3 prom inh-2
CN1CCN(c2nc(-c3ccccc3)nc3c2oc2ccccc23)CC1 | · | 66* | 6 | -59 | · | -2 | · | · | -3
CCN1CCc2c(sc(NC(=O)c3ccc(S(=O)(=O)N4CCOCC4)cc3)c2C(=O)OC)C1 | -15 | 76* | 64* | -23 | 3 | 1 | 30 | · | -20
COc1cc(C2NC(=O)c3ccccc3O2)cc(OC)c1OC (stereo unspecified) | · | 6 | -26 | 5 | 0 | -4 | · | · | ·
O=S(=O)(/N=C(/Sc1ccccc1)c1ccccc1)c1ccccc1 | · | 60* | 17 | -6 | 4 | -5 | · | · | 75*
C[C@H](CO)N1C[C@H](C)[C@@H](CN(C)Cc2ccc(C(F)(F)F)cc2)Oc2ccc(NC(=O)CCCCCC(=O)Nc3ccccc3N)cc2C1=O | 5 | · | · | · | · | · | · | · | ·
Cc1cccc(OCC(=O)NNc2c3ccccc3nc3ccccc23)c1 | 12 | 48 | 15 | -34 | -2 | -6 | · | · | ·
COC(=O)C1=C(C)N(Cc2ccccc2)C(=NCc2cccc(Cl)c2)N[C@H]1c1ccccc1 | · | 101* | 89* | 42 | · | -25 | 34 | · | 98*
CC1CCCCN1S(=O)(=O)c1ccc(C(=O)N(CCCN(C)C)c2nc3ccc(Br)cc3s2)cc1 (stereo unspecified) | 6 | 81* | 77* | 8 | 6 | -27 | 33 | 61* | 93*
C[C@@H]1CN([C@@H](C)CO)C(=O)c2cc(NS(C)(=O)=O)ccc2O[C@@H]1CN(C)Cc1ccc(C(=O)Nc2ccccc2N)cc1 | -12 | · | · | · | · | · | · | · | ·
CCOC(=O)N1CCN(c2ncnc3c2[nH]c2ccc(F)cc23)CC1 | · | 32 | 5 | -10 | 0 | 8 | · | · | ·
CC(=O)NC[C@H]1[C@@H](c2ccccc2)[C@@H](CO)N1C(=O)Cc1ccncc1 | 0 | · | · | · | · | · | · | · | ·
CCOC(=O)C1=C(COCCN)NC(C)=C(C(=O)OC)C1c1ccccc1Cl (stereo unspecified) | 18 | 69*! | 62*! | 16 | · | 5 | 21 | · | 89*
O=C(c1cc(-c2cccs2)nn1-c1ccccc1)N1CCN(S(=O)(=O)c2ccccc2)CC1 | 4 | 57* | 55* | 21 | · | -20 | 38 | 92* | 57*
